Five compounds from PubChem BioAssay (NCATS) can be followed below.

SMILES strings stand for the structures. A number with no mark means an inactive call. Inconclusive results are not listed. Entries that show only a call come without a potency. Activity calls are given as the source filed them. The call rests on the fitted dose curve; in most records, active means well fitted curve in the direction sought with a large enough effect; inconclusive means small, poorly fitted or top-dose-only effect, or another doubt; inactive means no such curve, though single readings can be large; an effect the other way counts as inactive or inconclusive.

Nuclear receptor subfamily 1 group I member 2 (Homo sapiens), sequence (O75469 whole entry, looked up): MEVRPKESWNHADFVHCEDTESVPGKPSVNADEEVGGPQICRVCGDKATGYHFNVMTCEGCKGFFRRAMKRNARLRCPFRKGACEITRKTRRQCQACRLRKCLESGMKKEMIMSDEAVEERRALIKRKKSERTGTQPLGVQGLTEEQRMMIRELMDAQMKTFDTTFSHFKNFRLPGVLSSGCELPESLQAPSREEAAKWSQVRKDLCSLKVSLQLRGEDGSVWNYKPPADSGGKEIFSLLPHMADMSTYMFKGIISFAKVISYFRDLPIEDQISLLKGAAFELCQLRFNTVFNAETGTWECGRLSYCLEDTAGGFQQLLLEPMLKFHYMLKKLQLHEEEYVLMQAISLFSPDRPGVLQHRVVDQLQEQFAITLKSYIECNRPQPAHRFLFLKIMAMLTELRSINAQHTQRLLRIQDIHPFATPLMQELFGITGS
Cytochrome P450 2C9 (Homo sapiens), sequence (P11712 whole entry, looked up): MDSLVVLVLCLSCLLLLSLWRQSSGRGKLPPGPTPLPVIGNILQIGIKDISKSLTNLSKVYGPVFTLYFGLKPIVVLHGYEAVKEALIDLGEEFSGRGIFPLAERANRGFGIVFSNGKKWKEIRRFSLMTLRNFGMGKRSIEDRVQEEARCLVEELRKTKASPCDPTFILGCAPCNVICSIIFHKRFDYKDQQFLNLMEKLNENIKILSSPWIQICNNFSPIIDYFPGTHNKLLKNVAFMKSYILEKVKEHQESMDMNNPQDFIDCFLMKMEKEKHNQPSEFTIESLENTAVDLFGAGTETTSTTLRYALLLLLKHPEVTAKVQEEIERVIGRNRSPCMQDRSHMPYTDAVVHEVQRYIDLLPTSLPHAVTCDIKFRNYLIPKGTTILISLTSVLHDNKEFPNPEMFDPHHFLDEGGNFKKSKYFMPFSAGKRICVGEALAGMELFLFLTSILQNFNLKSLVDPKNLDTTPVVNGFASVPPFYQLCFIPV
Cytochrome P450 2C19 (Homo sapiens), sequence (P33261 whole entry, looked up): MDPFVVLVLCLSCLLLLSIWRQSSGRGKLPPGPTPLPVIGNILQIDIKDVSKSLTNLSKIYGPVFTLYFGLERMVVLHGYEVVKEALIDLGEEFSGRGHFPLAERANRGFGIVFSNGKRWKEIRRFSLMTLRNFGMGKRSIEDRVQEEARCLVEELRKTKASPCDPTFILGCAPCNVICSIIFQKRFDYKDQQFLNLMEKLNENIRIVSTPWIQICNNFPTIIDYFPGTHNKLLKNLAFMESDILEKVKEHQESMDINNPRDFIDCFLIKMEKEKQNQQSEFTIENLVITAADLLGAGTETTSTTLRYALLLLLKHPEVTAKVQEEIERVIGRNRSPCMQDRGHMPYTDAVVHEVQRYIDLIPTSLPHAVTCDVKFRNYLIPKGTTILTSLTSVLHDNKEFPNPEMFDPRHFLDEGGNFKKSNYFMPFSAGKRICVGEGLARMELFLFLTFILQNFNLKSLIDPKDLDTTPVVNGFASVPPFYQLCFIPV

One experiment addresses Cytochrome P450 2C9 (Homo sapiens) (UniProt P11712). Nature of the experiment: qHTS for inhibitors of CYP2C9 against the NCATS DSHEA and TCM libraries (AID 1919973). Further: potency means the concentration at half of the fitted maximal effect. The conditions noted are these: recombinant CYP2C9 enzyme activity, luminescence; series mostly up to 34.1 µM. The procedure, abridged:
(§1)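 Light output from converted D-luciferin reports remaining CYP activity. Compounds preincubate with enzyme and substrate for 15 min; NADPH regeneration (1x final) runs the reaction for 30-45 min.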
For orientation: Quantitative high-throughput screening tests each substance at several concentrations.
Regarding `O=C(/C=C/c1ccc(O)c2c1[C@H](C(=O)O)[C@@H](c1ccc(O)c(O)c1)O2)O[C@H](Cc1ccc(O)c(O)c1)C(=O)O`, the Potency is 14.1 µM (active).
On the same count and under the same terms, with `COc1cc(-c2oc3cc(O)cc(O)c3c(=O)c2O)ccc1O` the figure was 4.47 µM (active); with `O=C(/C=C/c1ccc(O)c(O)c1)O[C@H]1[C@H](O)C[C@](O)(C(=O)O)C[C@H]1OC(=O)/C=C/c1ccc(O)c(O)c1`, 15.8 µM (active); with `O=c1c(O[C@@H]2O[C@H](CO)[C@H](O)[C@H](O)[C@H]2O)c(-c2ccc(O)c(O)c2)oc2cc(O)cc(O)c12`, 7.94 µM (active).

In a further experiment the target is Cytochrome P450 2C19 (Homo sapiens) (UniProt P33261). Nature of the experiment: qHTS for inhibitors of CYP2C19 against the NCATS DSHEA and TCM libraries (AID 1919974).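 Further: luminescence from luciferin released by CYP2C19 oxidation of a pro-luciferin substrate.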 Further: potency means the concentration at half of the fitted maximal effect. The conditions noted are these: CYP2C19 enzyme inhibition, luminescence qHTS; series mostly up to 34.1 µM. The procedure, abridged:
as §1
`O=C(/C=C/c1ccc(O)c2c1[C@H](C(=O)O)[C@@H](c1ccc(O)c(O)c1)O2)O[C@H](Cc1ccc(O)c(O)c1)C(=O)O`: the Potency result was “inactive”.
Turning to `O=C(/C=C/c1ccc(O)c(O)c1)O[C@@H]1CC(O)(C(=O)O)C[C@@H](OC(=O)/C=C/c2ccc(O)c(O)c2)C1O` (stereo not given in full), the Potency entry is “inactive”.
In the case of `COc1cc(-c2oc3cc(O)cc(O)c3c(=O)c2O)ccc1O`, the Potency is 7.94 µM (active).
On the same count and under the same terms, for `O=c1c(O[C@@H]2O[C@H](CO)[C@H](O)[C@H](O)[C@H]2O)c(-c2ccc(O)c(O)c2)oc2cc(O)cc(O)c12` the value was 3.55 µM (active).

System in another experiment: not listed separately
Nature of the experiment: KB-3-1 P-gp reporter qHTS against the NCATS DSHEA and TCM libraries (AID 1919975). The following applies: KB-3-1 parental cells, CellTiter-Glo luminescence viability, 72 h; series mostly up to 26.1 µM. The procedure, abridged: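 Cell viability by CellTiter-Glo luminescence following ~72 h compound exposure (concentration-response). Uses parental, non-P-gp-overexpressing KB-3-1 line, 500 cells/well in DMEM/10% FBS, attached ~4 h before dosing.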
As for `O=C(/C=C/c1ccc(O)c2c1[C@H](C(=O)O)[C@@H](c1ccc(O)c(O)c1)O2)O[C@H](Cc1ccc(O)c(O)c1)C(=O)O`, the result was inactive.
Still for that read-out and setting: for `O=C(/C=C/c1ccc(O)c(O)c1)O[C@@H]1CC(O)(C(=O)O)C[C@@H](OC(=O)/C=C/c2ccc(O)c(O)c2)C1O` (stereo not given in full) the value was “inactive”; for `O=C(/C=C/c1ccc(O)c(O)c1)O[C@H]1[C@H](O)C[C@](O)(C(=O)O)C[C@H]1OC(=O)/C=C/c1ccc(O)c(O)c1`, “inactive”; for `O=c1c(O[C@@H]2O[C@H](CO)[C@H](O)[C@H](O)[C@H]2O)c(-c2ccc(O)c(O)c2)oc2cc(O)cc(O)c12`, “inactive”.

Another experiment deals with Cytochrome P450 1A2 (Homo sapiens) (UniProt P05177). Nature of the experiment: qHTS for inhibitors of CYPIA2 against the NCATS DSHEA and TCM libraries (AID 1919976).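 Further: light from luciferin formed by CYP1A2 from a pro-luciferin substrate.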 The following applies: recombinant CYP1A2 enzyme activity, luminescence; series mostly up to 37 µM. The procedure, abridged: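 In this quantitative HTS, inhibition of recombinant human CYP1A2 was measured as loss of luciferin-derived luminescence. Turnover ran 30-45 min at RT after NADPH regeneration solution was added.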
Cytochrome P450 1A2 (Homo sapiens), sequence (P05177 whole entry, looked up): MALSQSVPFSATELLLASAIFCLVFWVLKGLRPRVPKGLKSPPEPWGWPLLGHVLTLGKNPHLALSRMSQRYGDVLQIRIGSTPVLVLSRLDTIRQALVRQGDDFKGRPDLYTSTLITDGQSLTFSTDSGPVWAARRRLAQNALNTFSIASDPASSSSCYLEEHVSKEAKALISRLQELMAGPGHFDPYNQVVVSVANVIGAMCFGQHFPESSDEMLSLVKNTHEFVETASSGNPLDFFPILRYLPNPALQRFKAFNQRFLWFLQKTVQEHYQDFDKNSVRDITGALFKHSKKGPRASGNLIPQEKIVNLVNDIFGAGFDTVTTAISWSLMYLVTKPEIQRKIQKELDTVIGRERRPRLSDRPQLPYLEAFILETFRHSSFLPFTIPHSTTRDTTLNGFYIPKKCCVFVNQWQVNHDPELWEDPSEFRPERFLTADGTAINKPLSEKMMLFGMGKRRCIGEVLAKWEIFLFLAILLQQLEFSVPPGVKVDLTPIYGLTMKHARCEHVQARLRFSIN
`O=C(/C=C/c1ccc(O)c2c1[C@H](C(=O)O)[C@@H](c1ccc(O)c(O)c1)O2)O[C@H](Cc1ccc(O)c(O)c1)C(=O)O`: the Potency entry is “inactive”.
Regarding `O=C(/C=C/c1ccc(O)c(O)c1)O[C@@H]1CC(O)(C(=O)O)C[C@@H](OC(=O)/C=C/c2ccc(O)c(O)c2)C1O` (stereo not given in full), the Potency entry was “inactive”.
On the same count and under the same terms, for `O=C(/C=C/c1ccc(O)c(O)c1)O[C@H]1[C@H](O)C[C@](O)(C(=O)O)C[C@H]1OC(=O)/C=C/c1ccc(O)c(O)c1` the value was “inactive”.

System in the next experiment: not listed separately
In words: qHTS Counterscreen for compound interference against the NCATS DSHEA and TCM libraries (AID 1919978).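 Further: compounds preincubated with 1 µM D-luciferin or buffer before detection reagent.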 The conditions noted are these: firefly luciferase detection reagent interference, luminescence. Summed up: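 With 1 uM D-luciferin or phosphate buffer only, compounds at final 19.5 nM–39.8 uM were incubated for 15 min at room temperature. Luciferase detection reagent was then added, and luminescence was measured after a further 30 min at room temperature.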
For the compound `O=C(/C=C/c1ccc(O)c2c1[C@H](C(=O)O)[C@@H](c1ccc(O)c(O)c1)O2)O[C@H](Cc1ccc(O)c(O)c1)C(=O)O`, the max response was -1.18%.
On the same count and under the same terms, with `O=C(/C=C/c1ccc(O)c(O)c1)O[C@@H]1CC(O)(C(=O)O)C[C@@H](OC(=O)/C=C/c2ccc(O)c(O)c2)C1O` (stereo not given in full) the figure was 3.46%; with `COc1cc(-c2oc3cc(O)cc(O)c3c(=O)c2O)ccc1O`, -5.64%; with `O=C(/C=C/c1ccc(O)c(O)c1)O[C@H]1[C@H](O)C[C@](O)(C(=O)O)C[C@H]1OC(=O)/C=C/c1ccc(O)c(O)c1`, -1.54%.
On to `O=c1c(O[C@@H]2O[C@H](CO)[C@H](O)[C@H](O)[C@H]2O)c(-c2ccc(O)c(O)c2)oc2cc(O)cc(O)c12`, for which the max response was 1.88%.

System in the next experiment: not listed separately
In words: Dual reporter qHTS for agonist of Pregnane X Receptor (hPXR) against the NCATS DSHEA and TCM libraries: Fluorescence readout (AID 1920058). The following applies: PXR dual reporter cells; series mostly up to 40 µM. Summed up: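 Measures viability of the PXR reporter HepG2 line by protease-substrate fluorescence (405/540 nm), taken 1 h after CellTiter-Fluor addition. Substances are tested as concentration series over a ~24 h exposure, with rifampicin as agonist control.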
`O=C(/C=C/c1ccc(O)c2c1[C@H](C(=O)O)[C@@H](c1ccc(O)c(O)c1)O2)O[C@H](Cc1ccc(O)c(O)c1)C(=O)O`: the compound was called inactive.
Still for that read-out and setting: with `O=C(/C=C/c1ccc(O)c(O)c1)O[C@@H]1CC(O)(C(=O)O)C[C@@H](OC(=O)/C=C/c2ccc(O)c(O)c2)C1O` (stereo not given in full) the entry was “inactive”.
As for `COc1cc(-c2oc3cc(O)cc(O)c3c(=O)c2O)ccc1O`, the compound was classed as inactive.
The same measure, in the same setting: with `O=C(/C=C/c1ccc(O)c(O)c1)O[C@H]1[C@H](O)C[C@](O)(C(=O)O)C[C@H]1OC(=O)/C=C/c1ccc(O)c(O)c1` the entry was “inactive”.
Same read-out and setting: for `O=c1c(O[C@@H]2O[C@H](CO)[C@H](O)[C@H](O)[C@H]2O)c(-c2ccc(O)c(O)c2)oc2cc(O)cc(O)c12` the value was “inactive”.

A further experiment addresses Nuclear receptor subfamily 1 group I member 2 (Homo sapiens) (UniProt O75469). Nature of the experiment: Dual reporter qHTS for antagonist of Pregnane X Receptor (hPXR) against the NCATS DSHEA and TCM libraries: Luminescence Readout (AID 1920060). The following applies: hPXR dual reporter cells, luciferase luminescence, antagonist mode; series mostly up to 40 µM. The procedure, abridged: (§2)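 In antagonist mode, 2 uM rifampicin was added to hPXR-Luc HepG2 cells alongside test substances, incubated 24 h at 37 C; luminescence gave reporter activity, and CellTiter-Fluor fluorescence (405/540 nm) gave viability.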
On to `O=C(/C=C/c1ccc(O)c2c1[C@H](C(=O)O)[C@@H](c1ccc(O)c(O)c1)O2)O[C@H](Cc1ccc(O)c(O)c1)C(=O)O`, for which the compound was classed as inactive.
Same read-out and setting: with `O=C(/C=C/c1ccc(O)c(O)c1)O[C@@H]1CC(O)(C(=O)O)C[C@@H](OC(=O)/C=C/c2ccc(O)c(O)c2)C1O` (stereo not given in full) the entry was “inactive”.
Take `COc1cc(-c2oc3cc(O)cc(O)c3c(=O)c2O)ccc1O`: the outcome was inactive.
On the same count and under the same terms, for `O=C(/C=C/c1ccc(O)c(O)c1)O[C@H]1[C@H](O)C[C@](O)(C(=O)O)C[C@H]1OC(=O)/C=C/c1ccc(O)c(O)c1` the value was “inactive”; for `O=c1c(O[C@@H]2O[C@H](CO)[C@H](O)[C@H](O)[C@H]2O)c(-c2ccc(O)c(O)c2)oc2cc(O)cc(O)c12`, “inactive”.

System in another experiment: not listed separately
Nature of the experiment: Dual reporter qHTS for antagonist of Pregnane X Receptor (hPXR) against the NCATS DSHEA and TCM libraries: Fluorescence Readout (AID 1920061). The following applies: PXR dual reporter cells, antagonist mode; series mostly up to 40 µM. The procedure, abridged: as §2
As for `O=C(/C=C/c1ccc(O)c2c1[C@H](C(=O)O)[C@@H](c1ccc(O)c(O)c1)O2)O[C@H](Cc1ccc(O)c(O)c1)C(=O)O`, the call was inactive.
Still for that read-out and setting: for `O=C(/C=C/c1ccc(O)c(O)c1)O[C@@H]1CC(O)(C(=O)O)C[C@@H](OC(=O)/C=C/c2ccc(O)c(O)c2)C1O` (stereo not given in full) the value was “inactive”; for `COc1cc(-c2oc3cc(O)cc(O)c3c(=O)c2O)ccc1O`, “inactive”; for `O=C(/C=C/c1ccc(O)c(O)c1)O[C@H]1[C@H](O)C[C@](O)(C(=O)O)C[C@H]1OC(=O)/C=C/c1ccc(O)c(O)c1`, “inactive”.
Still for that read-out and setting: for `O=c1c(O[C@@H]2O[C@H](CO)[C@H](O)[C@H](O)[C@H]2O)c(-c2ccc(O)c(O)c2)oc2cc(O)cc(O)c12` the value was “inactive”.
